Source: PubChem BioAssay AID1159580 (chemical genetic matrix, 2015)
Values joined by “and” are separate entries in the source; they are usually repeats but may differ in a detail not shown here. Equal entries are not always repeated. About 2,000 (36%) of roughly 5,500 compounds were called active. Not shown: some 18% with an inconclusive outcome. No stated cut-off is given here; in the data, active means normalized growth mostly below about 0.91 (no sharp cut-off); inconclusive means no clear call, values can overlap the other calls; inactive means mostly above about 0.92. The list shows a part of the results.

Test: chemical genetic growth profiling, strain panel (AID 1159580);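 further: tested at 20 µM; growth read once vehicle control cultures reached saturation at 30 °C; 1 = growth at the plate median or of vehicle wells; lower values mean less growth of the strain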
Conditions: S. cerevisiae deletion strains, growth OD

Measured: normalized growth

CC(=O)O[C@H]1C[C@H](O[C@H]2[C@@H](O)C[C@H](O[C@H]3[C@@H](O)C[C@H](O[C@H]4CC[C@@]5(C)C(CCC6C5C[C@@H](O)[C@]5(C)[C@@H](C7=CC(=O)OC7)CC[C@]65O)C4)O[C@@H]3C)O[C@@H]2C)O[C@H](C)[C@H]1O[C@@H]1O[C@H](CO)[C@@H](O)[C@H](O)[C@H]1O (stereo not given in full)
inactive: locus YAL021C, strain ccr4, hits give low values 1 | locus YAL026C, strain drs2, hits give low values 0.996 | locus YAL030W, strain snc1, hits give low values 1 | locus YBL061C, strain skt5, hits give low values 0.991 | locus YBR009C, strain hhf1, hits give low values 0.995 | locus YBR021W, strain FUR4, hits give low values 1.02 | locus YBR023C, strain chs3, hits give low values 0.999 | locus YBR171W, strain sec66, hits give low values 0.995 | locus YBR229C, strain ROT2, hits give low values 1.01 | locus YBR231C, strain swc5, hits give low values 0.987 | locus YBR279W, strain paf1, hits give low values 0.996 | locus YCL011C, strain gbp2, hits give low values 1 | locus YCL016C, strain dcc1, hits give low values 0.996 | locus YCL029C, strain bik1, hits give low values 0.985 | locus YCL061C, strain MRC1, hits give low values 0.999 | locus YCL069W, strain vba3, hits give low values 0.993 | locus YCR088W, strain abp1, hits give low values 0.989 | locus YDL005C, strain med2, hits give low values 0.996 | locus YDL035C, strain GPR1, hits give low values 1.03 | locus YDL040C, strain nat1, hits give low values 0.994 | locus YDL074C, strain BRE1, hits give low values 1.02 | locus YDL101C, strain DUN1, hits give low values 1.02 | locus YDL134C, strain PPH21, hits give low values 1.02 | locus YDL185W, strain tfp1, hits give low values 1 | locus YDL192W, strain arf1, hits give low values 1.01 | locus YDR001C, strain nth1, hits give low values 0.994 | locus YDR069C, strain doa4, hits give low values 0.988 | locus YDR101C, strain arx1, hits give low values 0.983 | locus YDR137W, strain rgp1, hits give low values 0.997 | locus YDR150W, strain NUM1, hits give low values 1.01 | locus YDR159W, strain sac3, hits give low values 0.981 | locus YDR162C, strain NBP2, hits give low values 1.02 | locus YDR195W, strain ref2 0.961 | locus YDR297W, strain sur2, hits give low values 0.994 | locus YDR318W, strain mcm21, hits give low values 0.989 | locus YDR334W, strain swr1, hits give low values 0.999 | locus YDR335W, strain msn5, hits give low values 1 | locus YDR388W, hits give low values 0.989 | locus YDR392W, strain spt3, hits give low values 0.979 | locus YDR502C, strain sam2, hits give low values 1.01 | locus YEL003W, strain gim4, hits give low values 0.995 | locus YEL037C, strain rad23, hits give low values 0.999 | locus YEL061C, strain CIN8 (second series), hits give low values 0.99 | locus YEL061C, strain CIN8, hits give low values 1.01 | locus YER015W, strain faa2, hits give low values 0.994 | locus YER016W, strain bim1, hits give low values 0.993 | locus YER110C, hits give low values 0.984 | locus YER111C, strain swi4, hits give low values 0.997 | locus YER155C, strain BEM2 (second series), hits give low values 1.01 | locus YER155C, strain BEM2, hits give low values 1 | locus YER167W, strain BCK2, hits give low values 1.01 | locus YFR010W, strain ubp6, hits give low values 0.994 | locus YGL078C, strain dbp3, hits give low values 1.01 | locus YGL086W, strain mad1, hits give low values 0.998 | locus YGL167C, strain pmr1, hits give low values 1 | locus YGL173C, strain kem1, hits give low values 1 | locus YGL227W, strain vid30, hits give low values 0.987 | locus YGL240W, strain doc1, hits give low values 0.995 | locus YGL248W, strain PDE1, hits give low values 1.01 | locus YGL253W, strain hxk2, hits give low values 0.997 | locus YGR078C, strain PAC10, hits give low values 1 | locus YGR135W, strain pre9, hits give low values 1.01 | locus YGR229C, strain SMI1, hits give low values 1.02 | locus YGR252W, strain gcn5, hits give low values 1.17 | locus YHR013C, strain ard1, hits give low values 0.969 | locus YHR027C, strain rpn1, hits give low values 0.999 | locus YHR030C, strain SLT2, hits give low values 1 and 0.975 | locus YHR079C, strain IRE1, hits give low values 0.966 | locus YHR094C, strain hxt1, hits give low values 0.973 | locus YHR129C, strain ARP1, hits give low values 1.01 | locus YHR142W, strain chs7, hits give low values 0.996 | locus YHR200W, strain rpn10, hits give low values 1 | locus YIL066C, strain RNR3, hits give low values 1.01 | locus YIL073C, strain SPO22, hits give low values 1.08 | locus YIL125W, strain kgd1, hits give low values 1 | locus YIR030C, strain dcg1, hits give low values 0.988 | locus YJL092W, strain hpr5, hits give low values 1 | locus YJL095W, strain BCK1 (second series), hits give low values 0.998 | locus YJL095W, strain BCK1, hits give low values 1 and 0.977 | locus YJL115W, strain asf1, hits give low values 0.996 | locus YJL129C, strain trk1, hits give low values 0.998 | locus YJL134W, strain LCB3, hits give low values 1.01 | locus YJL154C, strain vps35, hits give low values 0.993 | locus YJL164C, strain tpk1, hits give low values 1.01 | locus YJL166W, strain qcr8, hits give low values 1 | locus YJL168C, strain set2, hits give low values 0.982 | locus YJL187C, strain SWE1 (second series), hits give low values 1.01 | locus YJL187C, strain SWE1, hits give low values 0.995 | locus YJR043C, strain POL32, hits give low values 0.999 | locus YJR066W, strain TOR1, hits give low values 0.933
